In ChEMBL document CHEMBL4513216, “Probing the Open Global Health Chemical Diversity Library for Multistage-Active Starting Points for Next-Generation Antimalarials” (ACS Infect Dis, 2020):
About 2,100 (3.2%) of roughly 65,000 compounds showed an effect of 50% or more. The median lay at about -52%. The list comes from a sample in which strong results are over-represented; it also holds similar structures and randomly drawn compounds.

System: Plasmodium falciparum
Assay: Screen against P. falciparum Asexual Blood Stage (ABS), at 5uM
Assay type: functional, Dd2
Conditions: tested at 5 uM

Structure (SMILES) | INHIBITION [%]
CCn1cncc1Cn1ncc2ccccc2c1=O | -114
O=C(NC1CC1)[C@H]1CN(Cc2ccccc2)C[C@@H]1C(=O)c1ccccc1 | -154
CC(C)Nc1ccc2nc(C3CCNCC3)nn2c1 | -54.1
c1cnc(N2CCCC3(CCN(CC4CC4)C3)C2)nc1 (configuration not stated) | 61.1
Cn1ccc(CN2CCCC23CCNCC3)n1 | -53.7
CCc1nc(-c2ccc(C(=O)N3CCC4(CC3)OCCO4)cc2)no1 | -52.5
COc1cccc([C@H]2CN(C(C)=O)[C@@H]3CCN(Cc4ccsc4)C[C@H]23)c1 | 73.9
CN1[C@@H]2CC[C@H]1CN(c1cc(Sc3cccs3)nc(N)n1)CC2 | 19.3
c1ccc(Oc2cccc(OC34CCCN(CC3)C4)c2)cc1 (configuration not stated) | 76.9
CS(=O)(=O)CCCNC1(c2cccc(Cl)c2)CCCC1 | 76
C/C(=C\c1ccco1)CN(C)C(C)Cc1ccccn1 (configuration not stated) | -54.2
CNc1ncc(CN(C)c2ncnc3onc(C)c23)cn1 | -3.41
c1ccc2sc(N3CCCN(c4ncnc5c4CCNC5)CC3)nc2c1 | 85.2
CN(C)[C@@H]1CN(C(=O)Cc2cccc(F)c2)[C@@H]2CCCO[C@H]12 | 24.8
Brc1cccc(C2(CNCc3cc[nH]c3)CCOCC2)c1 | 83.1
N#Cc1ccc(S(=O)(=O)NCCn2ccnc2)cc1Cl | -39.2
N#Cc1ccc(OC[C@]23COC[C@H]2CN(Cc2nccs2)C3)nc1 | -22.3
O=C1CSC(c2ccncc2)c2c(n(C3CCOCC3)[nH]c2=O)N1 (configuration not stated) | -84.2
CCC(C)N(Cc1ccc(C)cc1)Cc1c[nH]c(C)n1 (configuration not stated) | 77.5
Cc1cccc(CN2CC[C@@H]3[C@@H]2CCN3C(=O)c2ccno2)n1 | -100
CN1CCC(n2cc3nc(N)[nH]cc-3c2=O)CC1 | -44.7
COCCN1C[C@@H]2OCCN(c3ccnc(N(C)C)n3)[C@@H]2C1 | -31.1
Fc1cnc(N2CCO[C@H]3CN(CC4CCCC4)C[C@H]32)nc1 | 25.4

Structure (SMILES) | INHIBITION [%]
O=C(c1ccncc1)N1C[C@@H]2OCCN(CCN3CCCC3)[C@@H]2C1 | -29.2
Cc1ccc(CN2CCO[C@H]3[C@@H](OCc4cccnc4)CC[C@@H]32)o1 | 3.59
COCCN1CCN(c2ccc(C)nn2)Cc2cccnc21 | -2.72
Cc1nnc(N2CC[C@@]3(O)CCNC[C@H]3C2)c2ccccc12 | -14.9
Cc1cc(N2CCC(NCCOc3ccccc3)CC2)nc(C)n1 | 75.1
CCOC(=O)N1CC2(CCNCC2)c2cc(Cl)ccc21 | 78
CC(C)[C@@H]1CN(C(=O)C2(c3ccccc3)CCN(C)CC2)C[C@H]1C(=O)O | -65.7
CC(Cc1ccc(Cl)cc1)NC(=O)Nc1cnn(CC(N)=O)c1 (configuration not stated) | 22.5
CN1CCN(c2ncc(CNCCCc3cccc(F)c3)cn2)CC1 | 71.5
O=C1NCC2(CCCN(Cc3cccnc3)C2)Oc2ccccc21 (configuration not stated) | -134
NCC(c1cccnc1)N1CCOCC1 (configuration not stated) | -122
O=C1CC2(CCCNC2)C(=O)N1Cc1ccccc1 (configuration not stated) | -15.7
CN(C)C(=O)COC[C@H]1CC[C@@H]2[C@@H](CCN2Cc2ccccn2)O1 | -79.4
O=C(N[C@H]1COC[C@@H]1N1CCCC1)c1csc(-c2cccs2)n1 | 50.8
O=C(NCc1cccnc1)Nc1cc(C(F)(F)F)c[nH]c1=O | 79
CCn1ccnc1CN1CCCN(C(=O)Cc2ccc(C)s2)CC1 | -75.1
CN(CCc1ccccc1)Cc1c(C2CC2)[nH]c2ncccc12 | -22.1
c1cnc(N2CCOCC3(CN(Cc4cc[nH]n4)CCO3)C2)nc1 (configuration not stated) | -54.7
Cn1ncc2c1NC(=O)CSC2c1ccccc1Cl (configuration not stated) | -82.5
CCCC1CCCN(Cc2csc(-c3ncccn3)n2)CC1 (configuration not stated) | 74.9
O=S(=O)(NC[C@H]1C[C@@H]2CCN1C[C@@H]2CN1CCOCC1)c1ccccc1 | -71.9
CCOc1ccc(Cl)cc1C1CCCN1 (configuration not stated) | 87.7
COCCN1CCC2(C1)CN(c1ncccn1)C2 | -85.3

Structure (SMILES) | INHIBITION [%]
CNc1cc(C)nc(NC2CCCN(C3Cc4ccccc4C3)C2)n1 (configuration not stated) | 92.8
Cc1cccc(CN2C(=O)C[C@H]3[C@@H]2CCN3Cc2nccs2)n1 | -3.26
COc1ccc(C2SCC(=O)Nc3ccsc32)cc1 (configuration not stated) | -71.1
O=C(c1ccco1)N1CC2(CCNCC2)c2cc(Cl)ccc21 | 76.1
O=C(Cc1cccs1)N1C[C@@H]2OCCN(CC3CCCO3)[C@@H]2C1 (some centres not stated) | -87.1
c1ccc(CO[C@@H]2CN(Cc3nccs3)[C@@H]3COC[C@@H]32)nc1 | -84.8
NCC1CCCN(c2nc(-c3ccccc3)nc3c2CCNCC3)C1 (configuration not stated) | 85.9
COCCN1CCC12CCN(C(=O)c1ccc(C)nc1)C2 (configuration not stated) | -172
Fc1ccccc1Cn1c(C2CCNCC2)cc2cccnc21 | 88.7
CCOC[C@@H]1CCC[C@@]12CN(Cc1cccnc1)CCO2 | -129
CC(C)NC(=O)[C@@H]1CC[C@@H]2[C@@H](CCN2Cc2cn(C)c3ccccc23)O1 | 77.6
Cn1cc(N2C[C@@H]3CN(Cc4ccccn4)C[C@@H]3C2=O)cn1 | -120
COc1cccc([C@@H]2CCN(Cc3ccc4ccccc4n3)C[C@H]2O)c1 | -17.2
CCc1nc(N)nc(N2CCCC3(CCN(C)CC3)CC2)c1C | 76.1
Cc1nnc(N2CCCC3(CN(Cc4cccnc4)CCO3)C2)o1 (configuration not stated) | -77.8
CSc1nccc(N2CCC3(CCCN(CC4CC4)C3)C2)n1 (configuration not stated) | -48.7
O=C(CC1CC1)N1C[C@H]2CCN[C@H]2C1 | -62.6
N#Cc1cccc(N2CCOC3(CNCCOC3)C2)n1 (configuration not stated) | 17
CN1CCC(C2CCN(Cc3cccc(-n4cccn4)c3)CC2)C1 (configuration not stated) | 85.7
O=C(C1CCCO1)N1CCC2(CC1)CNCCO2 (configuration not stated) | -75.2
c1ccc(O[C@@H]2CN(Cc3nccs3)[C@@H]3CCCO[C@@H]32)nc1 | -4.8
